Source: PubChem BioAssay
G9a inh – qHTS Assay for Inhibitors of Histone Lysine Methyltransferase G9a; G9a H3K9 monomethylation, AlphaScreen, 2 h; Potency, µM (top dose mostly 102 µM), inactives show at the highest dose activity, negative = inhibition, usual class: inhibitors; 350,000 compounds, 8.8% hits; further: potency means the concentration at half of the fitted maximal effect; nearly all actives have a fitted effect of over 75% in size
Target sequence (Q96KQ7 913-1193 limits assumed): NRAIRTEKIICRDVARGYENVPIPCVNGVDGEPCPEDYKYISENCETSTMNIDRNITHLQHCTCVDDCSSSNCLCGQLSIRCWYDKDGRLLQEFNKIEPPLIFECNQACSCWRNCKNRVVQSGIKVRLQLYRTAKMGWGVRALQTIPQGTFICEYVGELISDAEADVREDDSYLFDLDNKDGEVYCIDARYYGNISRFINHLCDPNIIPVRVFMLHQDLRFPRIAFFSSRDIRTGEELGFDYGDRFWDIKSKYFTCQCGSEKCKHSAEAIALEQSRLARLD
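Using a bead-based AlphaScreen, monomethylated H3K9 product from 2 h room-temperature reactions (G9a 20 nM, peptide 500 nM, SAM 20 uM) was detected with 0.5 ug/mL rabbit anti-H3K9me1 antibody.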
Sfp inh – qHTS Assay for Inhibitors of Bacillus subtilis Sfp phosphopantetheinyl transferase (PPTase); Potency, µM, for the others: largest response in the series, negative = inhibition, hits mostly inhibitors; 4'-phosphopantetheinyl transferase ffp (Bacillus subtilis), Q9F4F7; Biochemical Sfp PPTase activity, qHTS; 310,000 compounds, 3.5% hits;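 further: the enzyme is Sfp with the accession as filed and its product quenches rhodamine fluorescence; potency means the concentration at half of the fitted maximal effect; 0% = enzyme reaction without inhibitor and -100% = no enzyme wells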
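After 15 min at room temperature with compound, 15 nM Sfp received 5 uM rhodamine-CoA plus 12.5 uM BHQ-2-ybbR (50 mM Hepes pH 7.6, 10 mM MgCl2). Rate came from the fluorescence difference over 30 min, ex 525/em 598 nm.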
Tau fibril FP – qHTS for Inhibitors of Tau Fibril Formation, Fluorescence Polarization; Microtubule-associated protein tau (Homo sapiens), P10636; Potency, µM (highest dose often 57.7 µM), without a hit: at the highest dose activity, negative = inhibition, most hits filed as inhibitors; AID 1468, 2008; 280,000 compounds, 0.39% hits; K18 P301L tau heparin fibrillization, Alexa594 FP, 6 h; further: potency means the concentration at half of the fitted maximal effect; nearly all actives have a fitted effect of over 55% in size
Target sequence (P10636 561-689 P618L limits assumed): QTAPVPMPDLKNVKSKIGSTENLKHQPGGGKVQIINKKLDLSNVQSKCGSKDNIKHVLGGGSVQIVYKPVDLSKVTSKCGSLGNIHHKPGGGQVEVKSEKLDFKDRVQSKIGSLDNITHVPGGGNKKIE
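Read-out: fluorescence polarization of Alexa 594-labeled tau (0.24 uM), 555 nm excitation, 632 nm emission. Mixtures held 15 uM unlabeled K18 P301L, compound and 20 uM heparin, pH 7 acetate buffer, incubated 6 hr at 37 C.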
Tau ThT inhib – qHTS for Inhibitors of Tau Fibril Formation, Thioflavin T Binding. Microtubule-associated protein tau (Homo sapiens), P10636. recombinant tau K18 P301L, heparin-induced fibrillization, ThT fluorescence. Potency, µM (series often up to 57.4 µM), inactives show at the highest dose activity, negative = inhibition, most hits filed as inhibitors. 270,000 compounds, 2.1% hits; further: potency means the concentration at half of the fitted maximal effect; nearly all actives have a fitted effect of over 55% in size
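Tau K18 P301L fragment (15 uM unlabeled plus 0.24 uM Alexa 594-labeled) in 100 mM sodium acetate pH 7 with compound, fibrillization induced by 20 uM heparin for 6 hr at 37 C. Thioflavin T (30 uM) added, fluorescence read after 1 hr (ex 450, em 510 nm).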
FBPA coupling cs – qHTS Assay for Inhibitors of Fructose-1,6-bisphosphate Aldolase from Giardia Lamblia: Coupling assay counterscreen. coupling enzyme system counterscreen, AmpLite Red fluorescence. activity change, negative = inhibition, % at 58.2 µM, hits read low. 290,000 compounds, 0.67% hits. AID 2472, 2010; in the data active means activity change below about -30%
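Compounds tested against the coupling enzymes alone at 57.5 uM final; readout was AmpLite Red fluorescence (525/598 nm) after 20 min at RT.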
Tau fluor cs – Counterscreen qHTS for Inhibitors of Tau Fibril Formation, Fluorescence Polarization; AID 1463, 2008; Potency, µM (series often up to 57.7 µM), inactives show at the top dose activity change, negative = decrease; 280,000 compounds, 0.93% hits; tau K18 P301L Alexa594 fluorescence, heparin fibrillization; further: potency means the concentration at half of the fitted maximal effect; nearly all actives have a fitted effect of over 55% in size
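Human tau K18 P301L (15 uM unlabeled, 0.24 uM Alexa 594-labeled) in 100 mM sodium acetate pH 7 with 20 uM heparin, 6 hr at 37 C. ThT 30 uM added, 1 hr ambient; Alexa 594 FP and total fluorescence read at 555/632 nm.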
Active calls of the source: *; ? = inconclusive; · = no result given; [ ] = remark or other dose. Only some compounds are listed: those with a hit (about 11% of all), similar ones and a draw of the others. Unless noted, the call rests on the fitted dose curve; in most records, active means well fitted curve in the direction sought with a large enough effect; inconclusive means small, poorly fitted or top-dose-only effect, or another doubt; inactive means no such curve, though single readings can be large; an effect the other way counts as inactive or inconclusive. Unless noted, on the % scale 0 is the no-effect control and ±100 the full control effect.

SMILES	G9a inh	Sfp inh	Tau fibril FP	Tau ThT inhib	FBPA coupling cs	Tau fluor cs
Cn1c(=O)c2ccccc2n2c(CCl)nnc12	-7.7%	21.7%	·	·	4.6	·
O=C(Nc1cc(Cl)cc(Cl)c1)c1ccno1	-3.8%	13.7%	·	·	-0.3	·
CCn1c2ccccc2c2cc(NC(=O)CSc3nccc(=O)[nH]3)ccc21	35.5µM*	13.4%	3.6%	?	6.6	?
CC(C)c1ccc(S(=O)(=O)N2CCCCC2)cc1	39.7%	-4.6%	1.1%	-1.3%	0.8	-9.6%
CC(=O)Oc1ccc2c(C)cc(=O)oc2c1	0.3%[59 µM]	17.9%	12.1%	-22.0%	-0.4	-0.8%
CCOc1ccc(NC(=O)COC(=O)CCC(=O)c2cccs2)cc1	11.0%[59 µM]	·	·	·	·	·
C/C=C\C=C/C(=O)Nc1cccc(C2=NOC3(C2)C[C@H](C(N)=O)N(C(=O)Cc2ccc([N+](=O)[O-])cc2)C3)c1 (stereo partly drawn)	?	12.6µM*	5.3%	?	0.3	-10.8%
Cc1ccc(-c2nc3scc(CCNS(=O)(=O)c4c(C)noc4C)n3n2)cc1	22.3%[59 µM]	·	?	2.8%	·	-13.6%
O=C(COc1ccccc1)Nc1nnc(COc2ccccc2)s1	·	10.7%	·	·	·	·
O=C(c1ccccc1)c1ccc(OCCCCN2CCCCC2)cc1	?	-24.8%	4.3%	0.9%	-1.3	-3.1%
Cc1[nH]c(-c2ccc3c(c2)OCO3)nc1C(=O)O	10µM*	56.2µM*	8.2%	-10.6%	0.2	-7.5%
CCOc1ccc(-c2nc(CSCC(=O)N3CCN(C(=O)c4ccco4)CC3)c(C)o2)cc1	50.1µM*	-12.3%	-12.4%	?	-1.0	-13.6%
COc1cc(NS(=O)(=O)c2ccc(NC(=O)/C(=C/c3ccccc3Cl)NC(=O)c3ccccc3)cc2)nc(OC)n1	?	9.9%	0.9%	-3.0%	14.7	-3.1%
COc1ccc(S(=O)(=O)Cc2ccc(C(=O)N3CCN(C(=O)c4ccco4)CC3)o2)cc1	?	-0.4%	-1.7%	-4.4%	0.1	1.1%
Cc1cc2cc(CNC(=O)c3ccc4c(c3)OCO4)ccc2[nH]1	50.1µM*	8.9%	2.2%	?	0.4	?
CCN(c1cccc(C)c1)S(=O)(=O)c1nnc(NC(=O)C2CCCCC2)s1	82.6%[59 µM]	·	-9.6%	?	·	-23.9%
CC1CCN(c2oc(-c3ccccc3Cl)nc2C#N)CC1	10µM*	?	3.2%	-7.7%	1.5	-14.0%
CCOc1ccccc1N1CCN(CC(=O)Nc2ccccc2C(=O)NC2CC2)CC1	-9.1%[2.33 µM]	·	·	·	·	·
COc1cc(/C=N/NC(=O)c2sc(N)c(C#N)c2C)cc(Br)c1O	22.3%[59 µM]	5.5%	14.0%	4.47µM*	0.4	?
O=C(O)c1cc(S(=O)(=O)O)cc(Nc2c3ccccc3nc3ccccc23)c1O	17.8µM*	?	·	·	-0.7	·
CCSc1oc(-c2ccco2)nc1S(=O)(=O)c1ccc(C)cc1	25.1µM*	-11.0%	·	·	-0.2	·
CCOC(=O)N1CCC(N2Cc3cccc(C(=O)Nc4cccc(F)c4)c3C2=O)CC1	-0.3%[59 µM]	-19.1%	?	?	-0.8	3.98µM*[quencher]
S=c1[nH]nc(C23CC4CC(CC(C4)C2)C3)n1Cc1ccco1	-8.7%[0.0925 µM]	-13.3%	2.7%	-4.9%	2.4	-0.7%
O=C(Nc1nc(-c2ccccc2)cs1)c1cccc([N+](=O)[O-])c1C(=O)O	50.1µM*	6.5%	8.4%	-5.5%	-0.1	2.0%
